Data from ChEMBL document CHEMBL1961873, “Compounds: GSK PKIS; Assays: Nanosyn kinase panel” (2012).

What was measured:
[1] = target: Dual specificity protein kinase CLK3 (Homo sapiens) (UniProt P49761); details: at 1 µM;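 note: each value is the mean inhibition of CLK3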
[2] = target: Dual specificity tyrosine-phosphorylation-regulated kinase 1A (Homo sapiens) (UniProt Q13627); details: at 0.1 µM
[3] = target: Dual specificity tyrosine-phosphorylation-regulated kinase 1A (Homo sapiens) (UniProt Q13627); details: at 1 µM
[4] = target: Dual specificity tyrosine-phosphorylation-regulated kinase 1B (Homo sapiens) (UniProt Q9Y463); details: at 0.1 µM
[5] = target: Dual specificity tyrosine-phosphorylation-regulated kinase 1B (Homo sapiens) (UniProt Q9Y463); details: at 1 µM
[6] = target: T1, Dual specificity tyrosine-phosphorylation-regulated kinase 2 (Homo sapiens) (UniProt Q92630); details: at 0.1 µM
T1 sequence (whole entry): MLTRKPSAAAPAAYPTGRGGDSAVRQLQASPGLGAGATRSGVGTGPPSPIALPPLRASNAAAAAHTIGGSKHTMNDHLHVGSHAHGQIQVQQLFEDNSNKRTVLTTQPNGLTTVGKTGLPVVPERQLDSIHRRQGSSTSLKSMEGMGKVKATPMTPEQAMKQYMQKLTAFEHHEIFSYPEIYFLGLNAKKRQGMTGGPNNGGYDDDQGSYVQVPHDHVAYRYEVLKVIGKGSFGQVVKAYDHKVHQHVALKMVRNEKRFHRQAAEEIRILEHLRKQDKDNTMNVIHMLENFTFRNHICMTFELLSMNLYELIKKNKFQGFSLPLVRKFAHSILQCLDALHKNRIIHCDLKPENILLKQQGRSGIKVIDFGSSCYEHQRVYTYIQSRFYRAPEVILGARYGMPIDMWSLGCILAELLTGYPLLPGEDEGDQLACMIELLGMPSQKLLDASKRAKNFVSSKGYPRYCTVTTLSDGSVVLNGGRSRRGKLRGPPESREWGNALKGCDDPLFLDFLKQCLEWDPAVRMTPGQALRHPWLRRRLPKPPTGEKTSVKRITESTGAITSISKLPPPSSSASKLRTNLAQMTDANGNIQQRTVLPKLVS

[7] = target: T1, Dual specificity tyrosine-phosphorylation-regulated kinase 2 (Homo sapiens); details: at 1 µM
[8] = target: Glycogen synthase kinase-3 alpha (Homo sapiens) (UniProt P49840); details: at 0.1 µM
[9] = target: Glycogen synthase kinase-3 alpha (Homo sapiens) (UniProt P49840); details: at 1 µM
[10] = target: Glycogen synthase kinase-3 beta (Homo sapiens) (UniProt P49841); details: at 0.1 µM
[11] = target: Glycogen synthase kinase-3 beta (Homo sapiens) (UniProt P49841); details: at 1 µM
[12] = target: Homeodomain-interacting protein kinase 1 (Homo sapiens) (UniProt Q86Z02); details: at 0.1 µM
[13] = target: Homeodomain-interacting protein kinase 1 (Homo sapiens) (UniProt Q86Z02); details: at 1 µM
[14] = target: T2, Homeodomain-interacting protein kinase 4 (Homo sapiens) (UniProt Q8NE63); details: at 0.1 µM
T2 sequence (whole entry): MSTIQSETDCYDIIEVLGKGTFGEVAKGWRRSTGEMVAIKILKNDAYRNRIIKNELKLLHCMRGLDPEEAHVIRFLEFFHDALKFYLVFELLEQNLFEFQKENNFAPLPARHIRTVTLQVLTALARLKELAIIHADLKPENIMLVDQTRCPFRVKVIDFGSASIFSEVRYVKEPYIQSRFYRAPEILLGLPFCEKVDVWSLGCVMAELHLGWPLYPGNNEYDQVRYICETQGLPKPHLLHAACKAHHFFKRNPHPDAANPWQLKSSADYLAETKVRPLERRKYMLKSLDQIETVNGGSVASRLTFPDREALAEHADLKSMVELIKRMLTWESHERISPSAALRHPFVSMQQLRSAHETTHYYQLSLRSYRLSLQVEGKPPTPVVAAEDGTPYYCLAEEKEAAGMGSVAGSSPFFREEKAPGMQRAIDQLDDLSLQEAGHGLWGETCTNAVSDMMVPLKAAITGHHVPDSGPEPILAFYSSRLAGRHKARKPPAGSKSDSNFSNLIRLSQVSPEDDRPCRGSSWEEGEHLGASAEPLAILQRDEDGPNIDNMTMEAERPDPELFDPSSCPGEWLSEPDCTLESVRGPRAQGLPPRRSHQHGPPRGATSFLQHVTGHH

[15] = target: T2, Homeodomain-interacting protein kinase 4 (Homo sapiens); details: at 1 µM
[16] = target: Mitogen-activated protein kinase 9 (Homo sapiens) (UniProt P45984); details: at 0.1 µM
[17] = target: Mitogen-activated protein kinase 9 (Homo sapiens) (UniProt P45984); details: at 1 µM
[18] = target: Mitogen-activated protein kinase 1 (Homo sapiens) (UniProt P28482); details: at 0.1 µM
[19] = target: Mitogen-activated protein kinase 1 (Homo sapiens) (UniProt P28482); details: at 1 µM
[20] = target: Mitogen-activated protein kinase 3 (Homo sapiens) (UniProt P27361); details: at 0.1 µM;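 note: each value is a mean inhibition figure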
Mitogen-activated protein kinase 3 (Homo sapiens), sequence (P27361 whole entry): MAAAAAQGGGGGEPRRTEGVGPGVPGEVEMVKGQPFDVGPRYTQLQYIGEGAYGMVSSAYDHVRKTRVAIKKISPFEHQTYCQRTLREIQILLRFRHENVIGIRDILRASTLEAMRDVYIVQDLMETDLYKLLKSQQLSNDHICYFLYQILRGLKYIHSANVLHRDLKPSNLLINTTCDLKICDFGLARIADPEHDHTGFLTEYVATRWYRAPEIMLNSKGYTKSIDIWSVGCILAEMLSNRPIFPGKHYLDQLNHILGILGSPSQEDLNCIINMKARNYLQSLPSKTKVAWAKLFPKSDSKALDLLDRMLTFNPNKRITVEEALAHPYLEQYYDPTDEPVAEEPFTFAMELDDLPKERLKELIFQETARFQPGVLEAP

Homeodomain-interacting protein kinase 1 (Homo sapiens), sequence (Q86Z02 whole entry, looked up): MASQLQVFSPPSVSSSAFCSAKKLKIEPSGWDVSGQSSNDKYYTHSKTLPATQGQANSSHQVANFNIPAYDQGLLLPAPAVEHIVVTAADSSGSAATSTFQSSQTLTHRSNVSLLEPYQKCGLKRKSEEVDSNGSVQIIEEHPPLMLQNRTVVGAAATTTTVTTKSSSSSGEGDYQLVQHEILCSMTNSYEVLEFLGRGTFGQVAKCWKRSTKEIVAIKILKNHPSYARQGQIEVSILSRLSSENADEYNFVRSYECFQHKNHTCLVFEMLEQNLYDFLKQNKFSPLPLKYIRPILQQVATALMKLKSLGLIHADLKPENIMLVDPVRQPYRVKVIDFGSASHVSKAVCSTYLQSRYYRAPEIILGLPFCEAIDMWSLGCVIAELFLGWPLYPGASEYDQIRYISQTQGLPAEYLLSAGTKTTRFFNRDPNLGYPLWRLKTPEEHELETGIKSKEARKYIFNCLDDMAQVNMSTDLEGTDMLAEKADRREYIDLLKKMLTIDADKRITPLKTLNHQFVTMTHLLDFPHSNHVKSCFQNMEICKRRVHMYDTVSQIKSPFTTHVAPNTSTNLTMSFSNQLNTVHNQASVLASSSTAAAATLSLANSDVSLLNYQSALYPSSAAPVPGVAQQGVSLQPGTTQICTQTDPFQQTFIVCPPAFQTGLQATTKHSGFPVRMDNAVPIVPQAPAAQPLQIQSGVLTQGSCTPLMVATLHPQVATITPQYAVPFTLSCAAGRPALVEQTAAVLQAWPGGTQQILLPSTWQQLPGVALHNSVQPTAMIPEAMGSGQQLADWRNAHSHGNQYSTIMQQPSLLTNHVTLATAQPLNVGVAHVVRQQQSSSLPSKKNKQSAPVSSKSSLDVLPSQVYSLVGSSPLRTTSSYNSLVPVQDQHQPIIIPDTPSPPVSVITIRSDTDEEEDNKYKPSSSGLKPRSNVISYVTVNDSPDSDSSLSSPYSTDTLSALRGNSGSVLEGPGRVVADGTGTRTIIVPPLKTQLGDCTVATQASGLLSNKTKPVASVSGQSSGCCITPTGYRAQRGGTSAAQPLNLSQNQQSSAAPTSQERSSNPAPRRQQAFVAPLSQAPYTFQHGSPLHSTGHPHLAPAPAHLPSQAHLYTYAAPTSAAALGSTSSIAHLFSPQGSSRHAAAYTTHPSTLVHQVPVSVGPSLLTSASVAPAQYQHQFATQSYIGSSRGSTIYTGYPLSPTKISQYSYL
Glycogen synthase kinase-3 alpha (Homo sapiens), sequence (P49840 2-483 limits assumed): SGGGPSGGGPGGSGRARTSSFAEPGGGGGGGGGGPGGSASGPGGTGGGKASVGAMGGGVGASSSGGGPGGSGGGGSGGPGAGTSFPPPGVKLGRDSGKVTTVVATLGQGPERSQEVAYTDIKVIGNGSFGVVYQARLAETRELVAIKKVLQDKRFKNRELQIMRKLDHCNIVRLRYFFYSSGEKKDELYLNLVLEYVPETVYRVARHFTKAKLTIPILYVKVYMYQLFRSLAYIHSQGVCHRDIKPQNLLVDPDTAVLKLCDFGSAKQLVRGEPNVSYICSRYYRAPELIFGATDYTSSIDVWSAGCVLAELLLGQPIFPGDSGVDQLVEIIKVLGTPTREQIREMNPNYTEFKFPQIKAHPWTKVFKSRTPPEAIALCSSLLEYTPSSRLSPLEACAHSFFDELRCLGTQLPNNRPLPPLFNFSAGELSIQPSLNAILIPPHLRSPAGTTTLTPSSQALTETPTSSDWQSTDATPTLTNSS
Mitogen-activated protein kinase 9 (Homo sapiens), sequence (P45984 whole entry, looked up): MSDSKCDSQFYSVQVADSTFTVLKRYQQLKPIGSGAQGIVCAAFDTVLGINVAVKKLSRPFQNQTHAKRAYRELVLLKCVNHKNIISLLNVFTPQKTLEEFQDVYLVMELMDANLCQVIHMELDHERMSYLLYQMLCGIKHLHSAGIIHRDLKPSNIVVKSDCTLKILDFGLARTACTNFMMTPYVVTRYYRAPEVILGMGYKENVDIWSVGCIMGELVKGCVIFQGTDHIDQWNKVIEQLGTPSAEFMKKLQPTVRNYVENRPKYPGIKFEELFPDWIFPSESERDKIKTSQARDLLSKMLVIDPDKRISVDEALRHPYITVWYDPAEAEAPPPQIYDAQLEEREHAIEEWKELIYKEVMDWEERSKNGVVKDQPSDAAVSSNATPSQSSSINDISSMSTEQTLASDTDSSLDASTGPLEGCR
Mitogen-activated protein kinase 1 (Homo sapiens), sequence (P28482 whole entry): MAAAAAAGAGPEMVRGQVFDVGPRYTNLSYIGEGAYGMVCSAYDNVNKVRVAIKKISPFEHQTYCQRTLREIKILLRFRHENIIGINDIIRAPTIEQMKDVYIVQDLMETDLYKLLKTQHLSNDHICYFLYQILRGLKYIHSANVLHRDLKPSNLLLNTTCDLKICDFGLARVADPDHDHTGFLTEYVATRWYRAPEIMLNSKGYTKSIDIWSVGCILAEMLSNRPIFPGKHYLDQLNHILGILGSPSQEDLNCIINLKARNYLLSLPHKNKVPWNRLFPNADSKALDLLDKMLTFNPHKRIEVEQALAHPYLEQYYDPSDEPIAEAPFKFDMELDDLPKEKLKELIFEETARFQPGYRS
Dual specificity tyrosine-phosphorylation-regulated kinase 1B (Homo sapiens), sequence (Q9Y463 whole entry, looked up): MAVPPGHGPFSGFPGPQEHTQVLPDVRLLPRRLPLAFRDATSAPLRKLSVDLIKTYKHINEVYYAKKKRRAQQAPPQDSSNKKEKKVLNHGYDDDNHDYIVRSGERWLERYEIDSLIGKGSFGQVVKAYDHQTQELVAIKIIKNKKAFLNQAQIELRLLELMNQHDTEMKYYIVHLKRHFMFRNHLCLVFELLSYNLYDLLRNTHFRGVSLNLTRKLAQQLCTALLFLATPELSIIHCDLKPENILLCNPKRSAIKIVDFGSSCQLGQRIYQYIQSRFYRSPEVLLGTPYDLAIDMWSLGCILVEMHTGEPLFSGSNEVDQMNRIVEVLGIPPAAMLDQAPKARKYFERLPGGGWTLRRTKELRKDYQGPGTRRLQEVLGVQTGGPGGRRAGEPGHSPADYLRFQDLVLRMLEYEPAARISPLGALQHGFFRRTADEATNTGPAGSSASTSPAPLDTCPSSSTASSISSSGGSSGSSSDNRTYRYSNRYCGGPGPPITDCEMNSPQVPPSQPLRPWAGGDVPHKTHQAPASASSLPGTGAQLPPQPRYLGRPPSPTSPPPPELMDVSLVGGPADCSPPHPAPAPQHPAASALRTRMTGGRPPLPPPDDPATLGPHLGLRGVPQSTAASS
Dual specificity protein kinase CLK3 (Homo sapiens), sequence (P49761 whole entry, looked up): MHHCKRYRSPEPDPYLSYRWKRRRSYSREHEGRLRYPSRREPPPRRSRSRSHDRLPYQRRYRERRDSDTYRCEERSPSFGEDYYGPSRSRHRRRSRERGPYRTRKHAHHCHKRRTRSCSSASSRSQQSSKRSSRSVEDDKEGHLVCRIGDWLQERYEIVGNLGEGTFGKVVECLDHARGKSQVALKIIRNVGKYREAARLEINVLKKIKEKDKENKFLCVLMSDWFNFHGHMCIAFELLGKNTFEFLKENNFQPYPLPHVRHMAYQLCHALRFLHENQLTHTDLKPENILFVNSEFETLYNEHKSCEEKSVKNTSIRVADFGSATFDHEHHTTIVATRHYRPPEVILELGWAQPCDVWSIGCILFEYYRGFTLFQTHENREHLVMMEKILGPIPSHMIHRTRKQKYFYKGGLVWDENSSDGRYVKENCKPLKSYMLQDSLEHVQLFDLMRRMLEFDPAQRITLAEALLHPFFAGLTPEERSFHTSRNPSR
Glycogen synthase kinase-3 beta (Homo sapiens), sequence (P49841 whole entry, looked up): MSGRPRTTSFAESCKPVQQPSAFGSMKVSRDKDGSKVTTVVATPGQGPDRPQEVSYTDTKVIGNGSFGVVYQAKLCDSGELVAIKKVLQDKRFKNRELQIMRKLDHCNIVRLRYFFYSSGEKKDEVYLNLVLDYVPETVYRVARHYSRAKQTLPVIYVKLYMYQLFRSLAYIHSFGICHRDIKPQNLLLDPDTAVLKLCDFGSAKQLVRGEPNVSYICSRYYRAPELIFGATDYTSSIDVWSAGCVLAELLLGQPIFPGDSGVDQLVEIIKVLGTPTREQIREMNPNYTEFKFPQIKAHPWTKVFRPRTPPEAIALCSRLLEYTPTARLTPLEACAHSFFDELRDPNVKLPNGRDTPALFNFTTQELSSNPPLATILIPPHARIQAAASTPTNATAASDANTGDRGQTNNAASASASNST

| Compound | inhibition [1] [%] | inhibition [2] [%] | inhibition [3] [%] | inhibition [4] [%] | inhibition [5] [%] | inhibition [6] [%] | inhibition [7] [%] | inhibition [8] [%] | inhibition [9] [%] | inhibition [10] [%] | inhibition [11] [%] | inhibition [12] [%] | inhibition [13] [%] | inhibition [14] [%] | inhibition [15] [%] | inhibition [16] [%] | inhibition [17] [%] | inhibition [18] [%] | inhibition [19] [%] | inhibition [20] [%] |
| --- | --- | --- | --- | --- | --- | --- | --- | --- | --- | --- | --- | --- | --- | --- | --- | --- | --- | --- | --- | --- |
| O=C(Nc1ccc(Oc2ccc3[nH]c(NC(=O)c4ccco4)nc3c2)cc1)Nc1cc(C(F)(F)F)ccc1F | -2.83 | -3.75 | -1.33 | -3.67 | -1.57 | 0.62 | 0.74 | -1.87 | 2.71 | -2.51 | 1.83 | -4.45 | -2.14 | 13.6 | 66.3 | 0.08 | 2.67 | 0.81 | 0.8 | 1.59 |
| CN(C)c1cc2c(Nc3ccc4c(cnn4Cc4ccccc4)c3)ncnc2cn1 | 1.41 | 2.17 | 6.83 | 1.02 | 3.5 | 2.42 | 2.63 | 1.84 | 5.95 | 1.16 | 4.25 | -0.5 | 2.06 | 0.72 | 0.89 | 2.84 | 2.39 | 1.31 | 3.41 | 0.27 |
| Cc1cc(Cl)cc2c1NC(=O)C2=NNc1ccc(S(N)(=O)=O)cc1 | 0.83 | 1.45 | 2.28 | -0.62 | 1.24 | 0.8 | 2.04 | 2.99 | 6.57 | 1.19 | 5.76 | 1.47 | 1.67 | 0.61 | 2.42 | -0.14 | 2.41 | 4.09 | 2.74 | 2.98 |
| Cc1ccc2c(-c3ccnc(Nc4ccc5c(c4)OCCO5)n3)c(-c3ccc(C(F)(F)F)cc3)nn2n1 | 0.07 | 0.1 | 2 | -0.58 | 1.39 | -0.27 | -1.15 | 5.44 | 10.5 | 4.65 | 10.2 | -4.36 | 0.03 | -0.51 | -0.85 | -0.33 | 4.2 | 1.99 | 2.01 | 2.57 |
| COc1cccc(-n2ncc3c(N/N=C/c4ccc(C)cc4)ncnc32)c1 | 1.46 | 5.94 | 16.5 | 3.97 | 11.3 | 5.76 | 13.6 | 19.4 | 55.6 | 13.1 | 47 | 1.58 | 13.3 | 3.16 | 11.4 | 8.36 | 11.6 | 6.17 | 7.67 | 4.71 |
| Nc1ccc(C#Cc2cncnc2Nc2ccc(OCc3cccc(F)c3)c(Cl)c2)cc1 | 0.7 | 3.22 | 2.99 | 0.49 | 2.12 | 1.74 | 0.41 | 2.01 | 1.4 | 1.95 | 0.21 | -0.22 | 0.93 | 0.09 | 0.28 | 1.88 | 1.2 | 4.25 | 3.67 | 3.61 |
| NC(=O)c1sc(-n2cnc3ccccc32)cc1OCc1ccccc1Br | 0.92 | 2.9 | 4.57 | 0.66 | 2.25 | 3.45 | 5.8 | 5.13 | 11.9 | 4.55 | 11.8 | -1.6 | 7.12 | 0.95 | 7.54 | 4.13 | 6 | 3.31 | 5.56 | 1.19 |
